In ChEMBL document CHEMBL3988442, “University of Dundee, Small-Polar-MMV Screening Library” (2021):
The campaign covered roughly 48,000 compounds. About 13,000 (27%) showed an effect of 50% or more. This is one part of the list.

The compounds below were run on Wolbachia pipientis (assay: Anti-Wolbachia Cell-Based Screen). Conditions: 5 µM.
Format: functional
Set-up: scale not given: in the data most compounds retested in dose-response had high values

Row | Structure (SMILES) | Percent Effect
1 | Cc1ccoc1C(=O)N1CCc2ccc(=O)n(CCN(C)C)c2CC1.O=C(O)C(F)(F)F | 99.37%
2 | CCC1=NN2C(=N)/C(=C\c3cccn3-c3cccc(Cl)c3)C(=O)N=C2S1 | 116.1%
3 | O=C1NCCN1CCNCC1(O)CCCN(CCC2CCCCC2)C1=O (centres undefined) | -3.271%
4 | Cn1nc(Cn2ccnc2)c2c1CN(Cc1ccoc1)C2.O=C(O)C(F)(F)F.O=C(O)C(F)(F)F | -6.284%
5 | CC(=O)c1cn(CC(=O)NC(C(=O)O)C(C)C)c2ccccc12 (centres undefined) | -3.053%
6 | Cc1cc(C)c(CNC(=O)NCCNc2ccccn2)c(=O)[nH]1 | 9.095%
7 | Cn1nnc2c1CCN(Cc1ccco1)C2COCc1ccccc1.O=C(O)C(F)(F)F (centres undefined) | 30.71%
8 | CCN(CCn1cccn1)Cc1nc(-c2ccc(F)cc2)oc1C | 16.6%
9 | COCCN(C)C[C@@H]1CN(C(=O)C(C)(C)c2ccccc2)C[C@@H]1CO | 115.8%
10 | CCc1nc2n(n1)CC(NCc1ccccc1OCC(=O)NC)CC2 (centres undefined) | 0.2163%
11 | CCCc1n[nH]c(C2CN(C(=O)c3ccc4c(c3)COC4)CCO2)n1 (centres undefined) | 124.9%
12 | O=C(CC1CC1)N1Cc2nccn2CC(COc2cccnc2)C1 (centres undefined) | 106%
13 | CSc1ncccc1C(=O)N1C[C@H]2CC[C@@H]1CN(c1ncccn1)C2 | -10.71%
14 | Cc1sc(Br)cc1S(=O)(=O)NCCN.Cl | -12.99%
15 | Cc1nccn1-c1ccc(=O)n(CCNC(=O)Cc2ccccc2)n1 | 251.7%
16 | COC[C@]1(O)CCN(Cc2c[nH]c(CC3CCCC3)n2)CC1(C)C | 12.99%
17 | O=C(c1ccc(O)nc1)N1CCN(C(=O)c2ccc(F)cc2F)CC1 | -4.376%
18 | Cc1cnc(CNC(=O)NCc2cccnc2N(C)C)s1 | -3.719%
19 | O=C(CCn1cnnn1)N1CCCC(CO)(CCc2ccccc2)C1 (centres undefined) | -14.03%
20 | CC(=O)N1CCC(N2CCOC[C@H]2c2nc(-c3ccccc3)c[nH]2)CC1 | -17.76%
21 | CC(=O)N1CCC2(CC1)CN(C(=O)c1cccc3[nH]ccc13)CCO2 | -6.539%
22 | NS(=O)(=O)CCNC(=O)C1(c2ccc(Br)cc2)CC1 | -1.628%
23 | O=C1CC(NS(=O)(=O)c2ccc(Cl)cc2)CN1 (centres undefined) | 124.5%
24 | CCn1cnnc1CNC(=O)N1CCN(C(C)C)CC1 | 131.3%
25 | COC(=O)[C@@H]1C[C@@H](NC(=O)CN2C(=O)N(C)Cc3ccccc32)CN1C | -9.28%

Row | Structure (SMILES) | Percent Effect
26 | Cc1nc(C2CCCN(C(=O)c3cnn(C(C)(C)C)c3)C2)no1 (centres undefined) | 1.32%
27 | Cc1nn(C)c(N(C)C)c1CNCc1cccc(CN(C)C)c1.Cl | 9.174%
28 | Cc1nncn1CCNC(=O)C(C)(C)c1cccc(Cl)c1 | -9.762%
29 | CCOc1ccc(-c2ccnc(COc3ccccc3)n2)cc1C(=O)O | -3.347%
30 | CC(C)c1nccn1C1CCCN(C(=O)c2cccc3[nH]ncc23)C1 (centres undefined) | -3.235%
31 | O=S(=O)(Cc1ccccc1Cl)NCCCN1CCCC1 | -15.99%
32 | O=C(O)C(F)(F)F.O=C(O)C(F)(F)F.O=C(c1ccc(F)cc1)N1CCN2C[C@H](Oc3cccnc3)C[C@H]2C1 | -2.866%
33 | Cc1cccc(-c2c[nH]c(C3CCCN3C(=O)C3CCOCC3)n2)c1 (centres undefined) | 16.55%
34 | CN(C)CCn1c2c(ccc1=O)CCN(Cc1ccncc1)CC2 | 102%
35 | Nc1nccc(-c2c[nH]nc2C2CCCCC2)n1 | -15.86%
36 | Cn1cc(CN(CC2(O)CNCCOC2)C2CCCCC2)cn1 (centres undefined) | 106.6%
37 | Cc1cc(-c2cccnc2)nc(C2CCCN2S(C)(=O)=O)n1 (centres undefined) | 97.49%
38 | CC(=O)Nc1nc(C(=O)NCCOc2cccc(F)c2)cs1 | 5.348%
39 | Cc1cc(C)c2cc(C(=O)N3CCN(Cc4ccco4)CC3)[nH]c2c1 | 21.49%
40 | CCOc1ncccc1CNCc1c(C)nn(C)c1N(C)C | 97%
41 | Cc1nc(CN2CCC(Oc3ccc(F)cc3C)(C(=O)O)CC2)co1 | -0.386%
42 | Cc1ccc(N2CCCC(NC(=O)CCc3ccccn3)C2=O)cc1 (centres undefined) | -0.6334%
43 | Clc1ccc2nc(N3CCC(NCCCC4CCOC4)CC3)sc2c1 (centres undefined) | 5.411%
44 | COc1cc(CNC(=O)C(C)SC)cc(Br)c1OC (centres undefined) | 11.13%
45 | CCOC(=O)CCNC(=O)c1cccc2ccc(C)nc12 | -7.02%
46 | CSc1ccc(C(=O)N2CCOCC2c2c(C)nn(C)c2C)o1 (centres undefined) | 94.08%
47 | Cc1nn(C)c2ncc(S(=O)(=O)N3CCCC(C)CC3)cc12 (centres undefined) | -7.374%
48 | O=C(O)Cn1ccc(=O)c2cc(Cl)ccc21 | 96.7%
49 | CCCc1noc(C(C)N2CCN(CCn3ccccc3=O)CC2)n1 (centres undefined) | -12.82%
50 | CN(Cc1csc(-c2cccs2)n1)C(=O)CCn1ccc(=O)[nH]c1=O | -14.37%

Row | Structure (SMILES) | Percent Effect
51 | COCCCN1CC2(CCC1=O)CCN(Cc1cc(C(C)C)no1)CC2 | -3.554%
52 | CCCS(=O)(=O)c1ncc(CN2CCC(CO)CC2)n1CC1CCCO1 (centres undefined) | 10.89%
53 | CN1CCO[C@@H]2CN(C(=O)NCc3ccccc3)CC[C@@H]2C1.O=C(O)C(F)(F)F | 100.3%
54 | CC(C)NC(=O)C1CCc2nnc(CNC(=O)C3CC3)n21 (centres undefined) | 113.3%
55 | CC(=O)N1CCCC1c1nc(CN(C)C(=O)C(C)C)cc(N(C)C)n1 (centres undefined) | 95.56%
56 | Cc1nn(C)c(Oc2cccnc2)c1NC(=O)C1CCCO1 (centres undefined) | 5.234%
57 | Cc1nn(C)c(C)c1NC(=O)CN1CCN(c2nccs2)C(C)C1 (centres undefined) | 107.6%
58 | Cc1ccc(C(=O)N2CCN3C[C@H](Oc4cncnc4)C[C@H]3C2)cn1 | -3.915%
59 | CN(C)S(=O)(=O)NCC(O)c1cc2ccccc2s1 (centres undefined) | -1.975%
60 | Cc1cccc(SC2CCN(C(=O)CCNS(C)(=O)=O)CC2)c1 | 90.55%
61 | CCc1ccc2c(c1)C(CCNC(=O)c1sccc1C)C(=O)N2 (centres undefined) | -0.3397%
62 | CN(C)CC(=O)N1CCCC1c1cncc(Oc2ccc(F)cc2)n1 (centres undefined) | 102.5%
63 | O=C1CC2(CCN(c3nncs3)C2)CN1c1ccccc1 (centres undefined) | 7.339%
64 | CS(=O)(=O)NCCN1CCOC2(CCc3ccccc32)C1 (centres undefined) | 9.722%
65 | CC(CO)NC(=O)Nc1ccc(Cl)cc1OCC(F)(F)F (centres undefined) | -4.812%
66 | Fc1ccc(CNC2CCN(CCc3ccncc3)CC2)cc1F | -3.888%
67 | CC(C)c1ccc(C(CN)N2CCc3sccc3C2)cc1 (centres undefined) | 134.3%
68 | CC1c2ncc(Cn3cncn3)n2CCN1CC1CCOCC1.O=C(O)C(F)(F)F (centres undefined) | 55.37%
69 | O=C1C(N2CCN(c3ccccc3Cl)CC2)CCN1C1CCOCC1 (centres undefined) | -17.41%
70 | Cn1ccc(C(=O)NC2CCC23CCN(C(=O)c2ccncc2)CC3)c1.O=C(O)C(F)(F)F (centres undefined) | -9.033%
71 | Cc1cc(C)n(CC(C)NC2CCN(Cc3cccc(O)c3)CC2)n1 (centres undefined) | -0.5082%
72 | CCCc1nncn1-c1cc(OC)ccc1OC | -4.578%
73 | CCNc1cc2c(nn1)CCN(C(=O)c1cc3c(s1)CCOC3)C2 | 6.196%
74 | CS(=O)(=O)N1CCN(Cc2ccc(F)cc2Br)CC1 | 0.07282%
75 | CC(C)c1nc(S(=O)(=O)N(C)c2ccc(F)cc2)c[nH]1 | -3.559%

Row | Structure (SMILES) | Percent Effect
76 | Cc1cnn(CC2CCCCN2Cc2nnc(C3CC3)n2C)c1 (centres undefined) | 0.7799%
77 | COc1cc(N2CCCC(c3nccn3Cc3ccncc3)C2)ncn1 (centres undefined) | 26.87%
78 | Cc1noc(C)c1CN1CC[C@H]2OCC[C@@H](C(=O)N3CCCO3)[C@@H]2C1 | -14.86%
79 | Cc1nc(C)c(CN2CCOC(Cc3ccccc3Cl)C2)nc1C (centres undefined) | -25.93%
80 | O=C(NCc1ccnc(-n2cccn2)c1)C1CC(=O)N(CC2CC2)C1 (centres undefined) | 153.4%
81 | Cc1nccc(NCc2cc3n(n2)CCCN(S(C)(=O)=O)C3)n1 | -4.835%
82 | Cc1cc(C(=O)N2CCCC2c2nnc3n2CCCCC3)no1 (centres undefined) | -10.19%
83 | CS(=O)(=O)c1ccc(OCCNCc2ccc(F)cc2)cc1 | -11.24%
84 | O=C(O)CCc1cc2n(n1)CCCN(C(=O)c1ccc3cc[nH]c3c1)C2 | -27.67%
85 | Cc1ncsc1C(=O)N1CCC(c2ccc3c(NC(C)C)n[nH]c3n2)C1 (centres undefined) | 170.9%
86 | O=C(O)C(F)(F)F.O=C(O)C(F)(F)F.c1cc2nc(C3CCN(CC4CC4)CC3)nn2cc1N1CCCC1 | -8.773%
87 | Cc1nn(C)c(C)c1CN(C)C(=O)C1COc2ccccc2C1 (centres undefined) | -11.47%
88 | CCN1CC(C(=O)N2CCc3cc(C(N)=O)n(C)c3C2)CCC1=O (centres undefined) | -10.45%
89 | COc1ccc(/C=C/CN2CCN(c3nccnc3C)CC2)cc1 | 1.299%
90 | Cc1n[nH]c(C)c1CN(C)C(C(=O)O)c1c(F)cccc1OC(C)C (centres undefined) | -15.01%
91 | COc1cc(-c2cnnc(NCC3CC3)n2)cc(OC)c1OC | 22.6%
92 | COc1ccc(-n2nc(C)c(C(C)=O)c2C)cc1C(N)=O | 0.6017%
93 | COC[C@@H]1CC[C@H]2[C@H](CCN2S(=O)(=O)c2cccc(C)c2)O1 | 4.659%
94 | O=C(c1cccc(-c2ncc[nH]2)c1)N1CCC(N2CCCC(O)C2)CC1 (centres undefined) | -7.829%
95 | c1ccc(CN2CCC(NCCSc3cnn[nH]3)CC2)cc1 | -22.28%
96 | COCCN1CCC2(CC1)CC(c1ccccc1)C(=O)N2C (centres undefined) | -11.58%
97 | CS(=O)(=O)NC1CCN(C(=O)c2ccc3ccccc3c2)C1 (centres undefined) | -0.4422%
98 | Cn1cc(C(=O)N2C[C@@H]3COC[C@]3(COCc3cccnc3)C2)cn1 | 5.656%
99 | CC(=O)N[C@@H]1CN(Cc2ccccc2C(=O)O)C[C@H]1C(C)C | -2.27%
